Laboratory results from PubChem BioAssay (Tox21).
Inconclusive results are not listed. Activity calls are given as the source filed them. Unless noted, the call rests on the fitted dose curve; in most records, active means well fitted curve in the direction sought with a large enough effect in the repeat runs; inconclusive means weak or mixed curves; inactive means no such curve, though single readings can be large; an effect the other way counts as inactive or inconclusive.

What was measured:
[1] = qHTS assay to identify small molecule agonists of the vitamin D receptor (VDR) signaling pathway - cell viability counter screen (AID 743224); further: series mostly up to about 63 µM; on the % scale 0 is the no-effect control and ±100 the full control effect; nearly all actives have a fitted effect of over 50% in size
How it was run: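 Counter screen for cytotoxicity: VDR-bla cells at 2,000 cells/well, 16 h compound exposure, then CellTiter-Glo luminescence after the beta-lactamase measurement.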

[2] = qHTS assay to identify small molecule agonists of the NFkB signaling pathway (AID 1159509; active means well fitted curve in the direction sought with a large enough effect in the signal ratio in the repeat runs, not every such curve was filed as active; the % refers to the signal ratio; further: series mostly up to about 61 µM; on the % scale 0 is the no-effect control and ±100 the full control effect)
How it was run: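 Agonist activity was read as beta-lactamase-driven FRET change (460 and 530 nm emission, 405 nm excitation) following 1.5 hr substrate loading at room temperature. Beforehand, ME-180 NFkB-bla reporter cells were treated with compounds for 5 hr at 37 C.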

[3] = qHTS assay to identify small molecule agonists of the NFkB signaling pathway - cell viability counter screen (AID 1159515; calls by dose curve; further: series mostly up to about 61 µM; on the % scale 0 is the no-effect control and ±100 the full control effect; nearly all actives have a fitted effect of over 55% in size)
How it was run: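 Counter screen run alongside the NFkB-bla agonist assay: ME-180 reporter cells exposed to compounds for 5 hr, then lysed with CellTiter-Glo in the same wells. Luminescence, read after 30 min, reflects viable cells.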

[4] = qHTS assay to identify small molecule agonists of the endoplasmic reticulum stress response signaling pathway (AID 1159516; active means well fitted activation curve with a large enough effect in the signal ratio in the repeat runs, not every such curve was filed as active; the % refers to the signal ratio; further: on the % scale 0 is the no-effect control and ±100 the full control effect)
How it was run: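 For this screen, HeLa cells stably carrying beta-lactamase under the ER stress response element received test compounds, positive controls or DMSO for 5 hr at 37 C; B/G FRET substrate was then added and dual-wavelength emission recorded.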

[5] = qHTS assay to identify small molecule agonists of the endoplasmic reticulum stress response signaling pathway - cell viability counter screen (AID 1159517; calls by dose curve; further: series mostly up to about 61 µM; on the % scale 0 is the no-effect control and ±100 the full control effect; nearly all actives have a fitted effect of over 50% in size)
How it was run: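 In parallel with the ESRE reporter read, cytotoxicity was scored by CellTiter-Glo luminescence (30 min, room temperature) on HeLa ESRE-bla cells dosed for 5 hr.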

[6] = target: Nuclear receptor ROR-gamma (Homo sapiens) (UniProt P51449); assay: qHTS assay to identify small molecule antagonists of the retinoid-related orphan receptor gamma (ROR-gamma) signaling pathway (AID 1159521;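 further: CHO cells with doxycycline inducible ROR-gamma driving an RORE luciferase reporter; top concentration of the series differs between compounds; on the % scale 0 is the no-effect control and ±100 the full control effect; nearly all actives have a fitted effect of over 50% in size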)
How it was run: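 Tet-on RORγ CHO cells carrying a ROR response element–luciferase reporter were pretreated with compounds for 2 h, then induced with 1 uM (final) doxycycline hyclate for 16 h at 37 C. Antagonism was read as decreased ONE-Glo luminescence.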

[7] = qHTS assay to identify small molecule agonists of the AP-1 signaling pathway - cell viability counter screen (AID 1159525; calls by dose curve; further: nearly all actives have a fitted effect of over 55% in size)
How it was run: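 Same-well cytotoxicity counter screen of the Tox21 10K library in ME-180 cells. The readout is ATP-dependent luminescence after 5 h compound treatment. Data are normalised to DMSO and tetra n-octyl ammonium bromide controls.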

[8] = qHTS assay to identify small molecule agonists of the AP-1 signaling pathway (AID 1159526; calls by dose curve; further: on the % scale 0 is the no-effect control and ±100 the full control effect)
[9] = qHTS assay to identify small molecule antagonists of the retinoid acid receptor (RAR) signaling pathway - cell viability counter screen (AID 1159551); further: on the % scale 0 is the no-effect control and ±100 the full control effect; nearly all actives have a fitted effect of over 35% in size
How it was run: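 Measured by luminescent ATP detection, viability reflects C3RL4 cells treated 6 h at 37 C with test chemicals in the presence of 1 uM (final) retinol.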

[10] = qHTS assay to identify small molecule antagonists of the retinoic acid receptor (RAR) signaling pathway (AID 1159552; further: on the % scale 0 is the no-effect control and ±100 the full control effect; nearly all actives have a fitted effect of over 50% in size)
How it was run: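 RARE-luc C3RL4 cells; cpds + 1 uM (final) retinol, 6 hr, 37 C/5% CO2; luciferase reagent, 30 min RT, luminescence readout. Inhibitors of retinol-driven signal scored.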

[11] = qHTS assay to identify small molecule agonists of the retinoic acid receptor (RAR) signaling pathway (AID 1159553); further: potency means the concentration at half of the fitted maximal effect
How it was run: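 6 hr compound exposure (DMSO vehicle) of overnight-plated C3RL4 RARE-luc cells at 37 C; luminescence quantified after 30 min RT with luciferase reagent.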

[12] = qHTS assay to identify small molecule agonists of the RXR signaling pathway - cell viability counter screen (AID 1159529)
How it was run: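 RXR-alpha-UAS-bla HEK 293T cells in medium with 2% charcoal-stripped FBS were preincubated 5 hr, then exposed to compounds for 16 hr at 37 C. Viability was read as CellTiter-Glo luminescence after 30 min at room temperature.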

[13] = qHTS assay to identify small molecule antagonists of the vitamin D receptor (VDR) signaling pathway - cell viability counter screen (AID 743225)
How it was run: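 VDR-bla HEK 293T cells, 4 h pre-incubation at 37C, then compound plus 1-alpha,25-dihydroxyvitamin D3 (3 nM final) for 16 h. After the beta-lactamase FRET read, CellTiter-Glo was added to the same wells; luminescence after 30 min at room temperature.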

[14] = qHTS assay to identify small molecule antagonists of the estrogen related receptor (ERR) signaling pathway - cell viability counter screen (AID 1224818); further: series mostly up to about 46 µM; on the % scale 0 is the no-effect control and ±100 the full control effect
How it was run: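 Compounds dissolved in DMSO were applied to ERR cells seeded at 2,000 per well 6 h earlier. Cell viability followed 17.5 h later via 30-min CellTiter-Fluor fluorescence.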

[15] = qHTS assay to identify small molecule antagonists of the estrogen related receptor (ERR) signaling pathway (AID 1224819)
How it was run: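 Compounds dissolved in DMSO were pin-transferred onto ERR cells that had been plated 6 h earlier, and cells were then incubated 18 h at 37 C; signal was luciferase luminescence via One-Glo.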

[16] = qHTS assay to identify small molecule agonists of the estrogen related receptor (ERR) signaling pathway (AID 1224820); further: on the % scale 0 is the no-effect control and ±100 the full control effect
How it was run: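 After 6 h plating (2,000 cells/well) and 18 h compound treatment at 37 C, ERR cells were lysed with One-Glo and luminescence read after 30 min at room temperature.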

[17] = system: estrogen-related receptor alpha (ERRalpha) with PGC-1alpha coactivator, human; assay: qHTS assay to identify small molecule antagonists of the estrogen related receptor signaling pathway with the pleiotropic PPARgamma coactivator (PGC) (AID 1224821; calls by dose curve)
How it was run: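 Luminescence from One-Glo luciferase reagent (30 min, room temperature) measured after 18 h compound treatment at 37 °C. Cells carry the PGC/ERR reporter and were seeded 6 h prior to dosing.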

[18] = qHTS assay to identify small molecule antagonists of the estrogen related receptor signaling pathway with the pleiotropic PPARgamma coactivator (PGC) cell viability counter screen (AID 1224822)
How it was run: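 Counter screen for cell viability: PGC/ERR cells, 6 h pre-incubation after plating, 17.5 h compound exposure at 37 C, fluorescence from CellTiter-Fluor after 30 min.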

[19] = qHTS assay to identify small molecule antagonists of the retinoid-related orphan receptor gamma (ROR-gamma) signaling pathway - cell viability counter screen (AID 1159520)
How it was run: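 Tet-on ROR gamma CHO cells were given compounds for 2 hr, then doxycycline hyclate at 1 uM final, and incubated 16 hr at 37 C. Viability was measured as ATP content by CellTiter-Glo luminescence.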

[20] = target: Retinoic acid receptor RXR-alpha (Homo sapiens) (UniProt P19793); assay: qHTS assay to identify small molecule agonists of the RXR signaling pathway (AID 1159527; calls by dose curve; further: on the % scale 0 is the no-effect control and ±100 the full control effect; nearly all actives have a fitted effect of over 35% in size)
How it was run: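 GeneBLAzer RXR-alpha-UAS-bla HEK 293T cells in medium with 2% charcoal-stripped FBS, pre-incubated 5 hr at 37 C, then exposed to compounds 16 hr. Beta-lactamase reporter read by FRET substrate, 2 hr room temperature, 460/530 nm emission.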

Chain of Retinoic acid receptor RXR-alpha (Homo sapiens) (P19793 whole entry, looked up): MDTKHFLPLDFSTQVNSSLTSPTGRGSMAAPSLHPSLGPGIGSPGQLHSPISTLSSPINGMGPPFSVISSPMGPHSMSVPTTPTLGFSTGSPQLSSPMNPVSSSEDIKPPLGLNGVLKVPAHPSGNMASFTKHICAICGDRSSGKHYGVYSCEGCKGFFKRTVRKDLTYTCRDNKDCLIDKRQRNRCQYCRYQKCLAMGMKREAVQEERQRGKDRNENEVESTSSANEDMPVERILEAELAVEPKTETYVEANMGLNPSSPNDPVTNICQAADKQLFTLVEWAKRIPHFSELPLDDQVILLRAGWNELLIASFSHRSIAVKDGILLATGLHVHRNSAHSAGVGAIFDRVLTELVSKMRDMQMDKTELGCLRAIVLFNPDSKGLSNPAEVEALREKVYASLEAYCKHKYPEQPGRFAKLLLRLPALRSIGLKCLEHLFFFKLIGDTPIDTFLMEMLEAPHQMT

CCn1nc(Cc2ccccc2)cc1C1CCN(C[C@H]2C[C@H](N(C)[C@@H](C(=O)O)C(C)C)C[C@@H]2c2cccc(F)c2)CC1
inactive: outcome [1] | outcome [2] | outcome [3] | outcome [4] | outcome [5] | Potency [6] | outcome [7] | Potency [8] | outcome [9] | outcome [10] | Potency [11]

NC(=O)c1cc[n+](CC2=C(C(=O)[O-])N3C(=O)[C@@H](NC(=O)Cc4cccs4)[C@H]3SC2)cc1
inactive: outcome [1] | outcome [2] | outcome [3] | outcome [4] | outcome [5] | Potency [6] | outcome [7] | Potency [8] | Potency [12] | outcome [9] | outcome [10] | Potency [11]

O=C(O)c1cccnc1Nc1cccc(C(F)(F)F)c1
inactive: outcome [1] | outcome [13] | outcome [2] | outcome [3] | outcome [4] | outcome [5] | Potency [6] | outcome [7] | Potency [8] | Potency [12] | outcome [9] | outcome [10] | outcome [14] | Potency [15] | outcome [16] | outcome [17] | outcome [18]

O=C(O)c1cc(C(=O)O)c(C(=O)O)cc1C(=O)O
inactive: outcome [1] | outcome [13] | outcome [2] | outcome [3] | outcome [4] | outcome [5] | Potency [6] | outcome [7] | Potency [8] | Potency [12] | outcome [9] | outcome [10]

CCc1cnc(C(=O)O)c(C(=O)O)c1
inactive: outcome [1] | outcome [13] | outcome [2] | outcome [3] | outcome [4] | outcome [5] | Potency [6] | outcome [7] | Potency [8] | Potency [12] | outcome [9]

C=CC(C)(O)CC/C=C(/C)CCC=C(C)C (stereo not drawn)
inactive: outcome [1] | outcome [13] | outcome [2] | outcome [3] | outcome [4] | outcome [5] | Potency [19] | outcome [7] | Potency [8] | Potency [12] | outcome [9]

C[C@H]1C[C@H]2[C@@H]3CCC4=CC(=O)C=C[C@]4(C)[C@@]3(F)[C@@H](O)C[C@]2(C)[C@@]1(O)C(=O)COP(=O)(O)O
inactive: outcome [1] | outcome [13] | outcome [2] | outcome [3] | outcome [4] | outcome [5] | Potency [19] | outcome [7] | Potency [8] | Potency [12] | outcome [9]

COC(=O)Cc1cccc2ccccc12
inactive: outcome [1] | outcome [13] | outcome [2] | outcome [3] | outcome [4] | outcome [5] | Potency [6] | outcome [7] | Potency [8] | Potency [12] | outcome [9]

Cc1cc(SC2=C(O)C[C@@](CCc3ccc(N)cc3)(C(C)C)OC2=O)c(C(C)(C)C)cc1CO
inactive: outcome [1] | outcome [13] | outcome [2] | outcome [3] | outcome [4] | outcome [5] | Potency [6] | outcome [7] | Potency [8] | Potency [12] | outcome [9]

C[C@@H](O)[C@H]1C(=O)N2C(C(=O)O)=C(S[C@@H]3CN[C@H](CNS(N)(=O)=O)C3)[C@H](C)[C@H]12
inactive: outcome [2] | outcome [3] | outcome [4] | outcome [5] | Potency [19] | outcome [7] | Potency [8] | outcome [9]

CC(=O)c1cccnc1
inactive: outcome [1] | outcome [13] | outcome [2] | outcome [3] | outcome [4] | outcome [5] | Potency [6] | outcome [7] | Potency [8] | Potency [12] | outcome [9]

c1ccc(-c2ccc(-c3ccccc3)cc2)cc1
active: Potency [11] 0.996 µM
inactive: outcome [1] | outcome [13] | outcome [2] | outcome [3] | outcome [4] | outcome [5] | activity change, negative = inhibition [6] 98.3% [at 19 µM] | viability change, negative = cytotoxic [7] 1.74% [at 15.8 µM] | activation [8] -13.1% [at 15.8 µM] | activity change, negative = cytotoxicity [12] 4.66% [at 15.8 µM] | activity change, negative = cytotoxicity [9] 4.6% [at 19 µM] | activity, negative = inhibition [10] 100% [at 19 µM]

CC(=O)Oc1cccc2c1C(=O)c1c(OC(C)=O)cc(C(=O)O)cc1C2=O
inactive: outcome [1] | outcome [13] | outcome [2] | outcome [3] | outcome [4] | outcome [5] | Potency [19] | outcome [7] | Potency [8] | Potency [12] | outcome [9] | outcome [10] | Potency [11]

CCCCCO
inactive: outcome [1] | outcome [13] | outcome [2] | outcome [3] | outcome [4] | outcome [5] | Potency [19] | outcome [7] | Potency [8] | Potency [12] | outcome [9]

CCC(CC)C(=O)O
inactive: outcome [1] | outcome [13] | outcome [2] | outcome [3] | outcome [4] | outcome [5] | Potency [19] | outcome [7] | Potency [8] | Potency [12] | outcome [9] | outcome [10]

Nc1ccccc1Nc1ccccc1
inactive: outcome [1] | outcome [13] | outcome [2] | outcome [3] | outcome [4] | outcome [5] | Potency [19] | outcome [7] | Potency [8] | outcome [10]

CCc1c(C)[nH]c2c1C(=O)C(CN1CCOCC1)CC2 (stereo not drawn)
inactive: outcome [1] | outcome [13] | outcome [2] | outcome [3] | outcome [4] | outcome [5] | Potency [19] | outcome [7] | outcome [20] | Potency [12] | outcome [9] | outcome [10] | Potency [11] | outcome [14] | outcome [18]

COc1ccc(C(=O)c2ccc(C)cc2)c(O)c1
inactive: outcome [1] | outcome [13] | outcome [2] | outcome [3] | outcome [4] | outcome [5] | Potency [19] | outcome [7] | Potency [8] | Potency [12] | outcome [9]

CCC(C(=O)O)c1ccc(N2Cc3ccccc3C2=O)cc1 (stereo not drawn)
inactive: outcome [1] | outcome [13] | outcome [2] | outcome [3] | outcome [4] | outcome [5] | Potency [19] | outcome [7] | Potency [8] | outcome [9] | outcome [10]
active: Potency [11] 3.76 µM

CC(Cc1ccccc1)(NC(=O)CN)c1ccccc1 (stereo not drawn)
inactive: outcome [1] | outcome [13] | outcome [2] | outcome [3] | outcome [4] | outcome [5] | Potency [19] | outcome [7] | outcome [20] | Potency [12] | outcome [9] | outcome [10] | Potency [11]

COc1cc(CNC(=O)CCCC/C=C/C(C)C)ccc1O
inactive: outcome [1] | outcome [13] | outcome [2] | outcome [3] | outcome [4] | outcome [5] | Potency [6] | outcome [7] | Potency [8] | Potency [12] | outcome [9] | outcome [10]
